A selection: hits, their analogues and other compounds. The true share with any hit is near 2.3%.
Tau fluor cs – counter-screen for tau fibril formation inhibitors | tau K18 P301L Alexa594 fluorescence, heparin fibrillization | Potency, µM (doses to about 57.7 µM), inactives show at the top dose activity change, negative = decrease | 0.93% of 280,000 active | AID 1463; further: potency means the concentration at half of the fitted maximal effect; nearly all actives have a fitted effect of over 55% in size
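Human tau K18 P301L (15 uM unlabeled, 0.24 uM Alexa 594-labeled) in 100 mM sodium acetate pH 7 with 20 uM heparin, 6 hr at 37 C. ThT 30 uM added, 1 hr ambient; Alexa 594 FP and total fluorescence read at 555/632 nm.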
Tau fibril ThT – blocks human tau fibril formation measured by thioflavin T; recombinant tau K18 P301L (four-repeat tau fragment), heparin-induced fibrillization, ThT fluorescence; Potency, µM (series often up to 57.4 µM), for inactives: at the highest dose activity, negative = inhibition, usual class: inhibitors; 2.1% of 270,000 active; AID 1460; further: potency means the concentration at half of the fitted maximal effect; nearly all actives have a fitted effect of over 55% in size
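Tau K18 P301L fragment (15 uM unlabeled plus 0.24 uM Alexa 594-labeled) in 100 mM sodium acetate pH 7 with compound, fibrillization induced by 20 uM heparin for 6 hr at 37 C. Thioflavin T (30 uM) added, fluorescence read after 1 hr (ex 450, em 510 nm).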
USP1-UAF1 inh – USP1/UAF1 (human) deubiquitinase inhibition; O94782; recombinant USP1/UAF1, Ub-Rhodamine cleavage fluorescence; Potency, µM (series often up to 57.1 µM), without a hit: top-dose activity change, negative = inhibition, actives largely listed as inhibitors; 0.23% of 390,000 active; AID 743255; further: potency means the concentration at half of the fitted maximal effect; nearly all actives have a fitted effect of over 60% in size
Target sequence (O94782 whole entry, looked up): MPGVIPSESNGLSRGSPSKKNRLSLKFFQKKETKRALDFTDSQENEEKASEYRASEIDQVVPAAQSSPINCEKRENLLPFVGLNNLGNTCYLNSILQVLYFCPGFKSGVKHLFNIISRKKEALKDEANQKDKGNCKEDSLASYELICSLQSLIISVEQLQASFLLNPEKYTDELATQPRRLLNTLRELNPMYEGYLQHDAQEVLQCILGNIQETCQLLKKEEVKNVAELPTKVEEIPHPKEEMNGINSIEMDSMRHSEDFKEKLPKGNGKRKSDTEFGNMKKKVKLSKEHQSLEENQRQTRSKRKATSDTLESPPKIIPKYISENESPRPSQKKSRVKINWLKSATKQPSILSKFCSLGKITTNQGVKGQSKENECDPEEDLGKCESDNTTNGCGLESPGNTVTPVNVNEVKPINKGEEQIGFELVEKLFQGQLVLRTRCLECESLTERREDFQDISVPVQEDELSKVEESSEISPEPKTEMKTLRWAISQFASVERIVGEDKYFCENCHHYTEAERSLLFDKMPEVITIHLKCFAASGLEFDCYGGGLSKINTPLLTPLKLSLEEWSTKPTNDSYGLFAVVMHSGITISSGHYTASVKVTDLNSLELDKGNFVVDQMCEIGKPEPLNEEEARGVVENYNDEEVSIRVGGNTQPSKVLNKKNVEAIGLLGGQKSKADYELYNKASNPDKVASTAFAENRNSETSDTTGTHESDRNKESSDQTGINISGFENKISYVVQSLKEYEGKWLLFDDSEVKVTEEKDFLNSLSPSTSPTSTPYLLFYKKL
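Step one: compound is pinned into 1nM USP1/UAF1 in HEPES pH 7.8 buffer with TCEP. Step two: 15 min room-temperature incubation. Step three: Ub-Rho (150nM final) starts cleavage, tracked by fluorescence over six one-minute reads.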
Coupling enz – counter-screen for Giardia aldolase inhibitors: coupling enzyme system; AID 2472; activity change, negative = inhibition, % at 58.2 µM, hits read low; coupling enzyme system counterscreen, AmpLite Red fluorescence; 0.67% of 290,000 active; in the data active means activity change below about -30%
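Activity here indicates interference with the coupling reaction, not aldolase inhibition. Compounds at 57.5 uM final met coupling enzymes for 10 min at RT; substrate and AmpLite Red detection followed, with a 525/598 nm fluorescence read after 20 min.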
Tau FP inhib – blocks human tau fibril formation measured by polarization; P10636; K18 P301L tau heparin fibrillization, Alexa594 FP, 6 h; Potency, µM (highest dose often 57.7 µM), for the others: at the top dose activity, negative = inhibition, most hits filed as inhibitors; 0.39% of 280,000 active; further: potency means the concentration at half of the fitted maximal effect; nearly all actives have a fitted effect of over 55% in size
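Human K18 P301L fragment (15 uM unlabeled plus 0.24 uM Alexa 594-labeled) in 100 mM sodium acetate pH 7 with compound, aggregation induced by 20 uM heparin for 6 hr at 37 C. ThT (30 uM) added for 1 hr, then Alexa 594 FP read.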
Active calls of the source: *; ? = inconclusive; nt = not tested or not shown; [ ] = another dose, or the depositor's remark. Unless noted, the call rests on the fitted dose curve; in most records, active means well fitted curve in the direction sought with a large enough effect; inconclusive means small, poorly fitted or top-dose-only effect, or another doubt; inactive means no such curve, though single readings can be large; an effect the other way counts as inactive or inconclusive. On the % scale 0 is the no-effect control and ±100 the full control effect.

SMILES | Tau fluor cs | Tau fibril ThT | USP1-UAF1 inh | Coupling enz | Tau FP inhib
CCOc1ccc(CC(=O)NC2CC(=O)N(c3ccc(C)c(C)c3)C2)cc1 (configuration not stated) | 5% | 3% | ? | nt | -12%
COc1cccc([C@@H]2Oc3ccc(Br)cc3C[C@H]2OC(=O)Nc2cc(OC)c(OC)c(OC)c2)c1 | -12% | -4% | nt | 4 | -2%
COc1ccc(C)c2sc(N(Cc3cccnc3)C(C)=O)nc12 | -17% | -12% | -27% | nt | ?
CCOc1cc(C2CC(=O)N3CN(C4CCCCC4)CSC3=C2C#N)ccc1O (configuration not stated) | -26% | 14µM* | ? | -35* | ?
Cc1cccc(-c2nc(C)c(CCNC(=O)C(=O)Nc3cccc(Cl)c3C)s2)c1 | -6% | -10% | -32% | nt | -5%
COc1cc(C2N3CC4(C)CN2CC(C)(C3)C4)ccc1O (configuration not stated) | 10% | 5% | -14% | 4 | 7%
COc1ccc([N+](=O)[O-])cc1/C=N/NC(=O)/C(=C\c1cccs1)NC(=O)c1ccccc1 | -18% | -4% | -4% | -42* | ?
CN(c1ccccc1)c1ccc(/C=C(\C#N)c2nnc3n2CCCCC3)cc1[N+](=O)[O-] | ? | 14µM* | -10% | 1 | 1%
Cc1cccn2c(=O)cc(COc3ccc(NC(=O)c4cccc(F)c4)cc3)nc12 | -2% | -4% | ? | nt | -4%
COc1ccc(NC(=O)Cn2c(=O)n(Cc3ccccc3)c(=O)c3oc4ccccc4c32)cc1Cl | -28% | ? | 7% | nt | 28µM*
Cc1ccc(-c2[nH]nc3c2C(c2ccoc2)C(C#N)=C(N)O3)cc1C (configuration not stated) | ? | 32µM* | ? | -22 | ?
CCCCN1C(=O)/C(=C/C=C2\Oc3ccccc3N2CC)SC1=S | -14% | ? | ? | -7 | -14%
Cn1cnnc1Sc1ccc(/C=C/C(=O)c2ccc(O)cc2)cc1[N+](=O)[O-] | ? | 14µM* | -14% | 0 | 2%
CCN(Cc1ccccc1)Cc1c(O)ccc2c(=O)c(-c3ccccc3Cl)c(C(F)(F)F)oc12 | -11% | -8% | -20% | nt | 1%
COC(=O)CSC1=C(C#N)C(c2ccc(C)o2)CC(=O)N1 (configuration not stated) | 1% | -6% | -6% | 0 | 6%
Cc1cccc(NC(=O)c2sc3nc4c(cc3c2N)CN(C(C)C)CC4)c1 | 18µM*[quencher] | 13µM* | -14% | nt | -13%
Cc1ccc(NC(=O)COc2cccc(/C=C3\SC(=S)N(CCC(=O)O)C3=O)c2)cc1Cl | -13% | 13µM* | ? | 10 | -1%
CCCOc1ccc(/C=C/C(=O)Nc2sc(C)c(C)c2C(=O)OCC)cc1OC | -20% | 28µM* | -9% | nt | ?
C=CCNc1sc(C(=O)c2ccccc2)c(N)c1-c1nc2ccccc2s1 | -4% | -7% | -6% | -2 | -7%
COc1ccccc1/C=C/C(=O)OC(C)CN1CCOCC1 (configuration not stated) | 2% | -1% | -10% | -45* | 1%
O=C(COc1ccccc1Cl)Nc1ccc(Cl)c(-c2nc3ccccc3o2)c1 | -13% | -6% | -2% | nt | ?
CCn1c(C)c(C(C)=O)c(N2CCN(c3ccc(OC)cc3)CC2)nc1=S | -28% | 28µM* | -17% | -13 | ?
CC(/C=C1\SC(=S)N(CCCC(=O)Nc2ccc(C(=O)O)c(O)c2)C1=O)=C\c1ccccc1 | ? | 5µM* | -13% | 5 | -9%
CC(C)C(=O)NC(c1ccc([N+](=O)[O-])cc1)c1c(O)ccc2ccccc12 (configuration not stated) | ? | 20µM* | -15% | -2 | ?
Cc1nc2ncccn2c1-c1csc(Nc2ccc(O)cc2)n1 | ? | 10µM* | -26% | -2 | 7%
SMILES | Tau fluor cs | Tau fibril ThT | USP1-UAF1 inh | Coupling enz | Tau FP inhib
CCCCNC(=O)c1cnc2c(-c3ccc(OCC)c(OCC)c3)c(C)nn2c1-c1ccccc1 | -16% | -13% | -22% | nt | 0%
Cc1cc(SCC(=O)NCc2ccccc2Cl)nc(=O)[nH]1 | 3% | 2% | ? | nt | -4%
CN1CCc2nc3sc(C(=O)Nc4cccc(C#N)c4)c(N)c3cc2C1 | ? | 13µM* | 10% | nt | 3%
Cc1cc(C(=O)N/N=C/c2cccc([N+](=O)[O-])c2O)n[nH]1 | -21% | 14µM* | -18% | -1 | -4%
O=C(O)CCc1c(C(=O)O)[nH]c2cc(Cl)cc(Cl)c12 | nt | nt | nt | 13 | nt
Oc1ccc(-c2cn3c(n2)SCC3)cc1O | 14µM*[quencher] | 10µM* | -11% | -20 | ?
O=C(O)c1cc([N+](=O)[O-])ccc1NCCCc1ccccc1 | -8% | 3.5µM* | 10% | -6 | 2%
Cc1cccc(/N=C/c2sc3ccccc3c2O)n1 | 25µM*[fluorescent] | 5.6µM* | 3% | -3 | ?
CN(C)S(=O)(=O)c1ccc(-c2csc(N/N=C/c3ccco3)n2)cc1 | ? | ? | -4% | 0 | 10%
CCOC(=O)c1cnc2c(ccc3ccccc32)c1Nc1cccc(C(F)(F)F)c1 | -15% | -4% | -21% | nt | -14%
CC(C)(C)c1ccc(NC(=O)Nc2ccc(OCC(=O)N3CCOCC3)cc2)cc1 | 20µM*[quencher] | -18% | -22% | 0 | 19%
O=C(Cc1cc(=O)[nH][nH]1)N/N=C/C(Cl)=C/c1ccccc1 | ? | 2.8µM* | -13% | 8 | ?
COc1ccc(Nc2c3c(nc4ccc(NC(=O)/C=C/c5cc(OC)c(OC)c(OC)c5)cc24)CCCC3)cc1OC | ? | ? | 11% | nt | -1%
COc1ccc(Nc2ncnc3c2cnn3-c2ccccc2)cc1OC | ? | ? | -12% | 2 | ?
Cc1ccc(/C=C2/SC(=S)N(CCCC(=O)Nc3ccc(O)cc3)C2=O)cc1 | ? | ? | -7% | 2 | 4%
COc1ccc(/C(C)=N/Nc2nncc3ccccc23)cc1 | nt | nt | -20% | -2 | nt
FC(F)(F)c1ccc(Cl)c(N/N=C/c2ccc(N3CCOCC3)s2)c1 | 13µM*[quencher] | ? | -18% | -4 | 11%
NS(=O)(=O)c1ccc(CCNC(=O)Cn2c(=O)c3cccn3c3ccc(F)cc32)cc1 | -3% | 7% | -13% | nt | ?
CCCCC[n+]1ccn(C2=C([O-])c3ccccc3C(=O)/C2=N\S(=O)(=O)c2ccc(Br)cc2)c1 | ? | 11µM* | ? | -24 | ?

Screening data from PubChem BioAssay.
